50 compounds from PubChem BioAssay AID602441 (National Center for Advancing Translational Sciences (NCATS), 2012) can be followed below.

The whole screen tested about 1,300 compounds, of which fewer than 10 were called active. Another 9% or so got no clear call; they are omitted. Calls come from the whole dose curve; as a rule, active = well fitted curve in the direction sought with a large enough effect; inconclusive = small, poorly fitted or top-dose-only effect, or another doubt; inactive = no such curve, though single readings can be large or run the other way. A selection follows. A call without a number means that no potency is given here.

A short description of this experiment: qHTS for antagonists of the Thyroid Stimulation Hormone Receptor: Hit Validation in Parental Cell Line. Particulars: parental HEK293 cells lacking TSHR, counter-screen; series mostly up to 56.9 µM. An excerpt:
The thyroid-stimulating hormone receptor (TSHR) is a member of the 7 trans-membrane-spanning receptor (7TMR) family of cell surface receptors. TSHR-mediated hyperthyroidism is important in thyroid pathology. The development of small molecule antagonists of TSHR may lead to therapeutic approaches for TSHR-mediated hyperthyroidism caused by constitutively activating mutations or stimulating auto-antibodies associated with Graves' disease. Graves' disease is the leading cause of hyperthyroidism and is caused by autoantibodies that stimulate TSHR (TsAbs) causing thyroid growth and unregulated overproduction of thyroid hormones and existing treatments have liabilities (agranulocytosis). In addition, TSHRs are known to be expressed in multiple extrathyroidal tissues including bone, brain, kidney, testis, fat and cells of the immune system but the role of the TSHR in these tissues is not clear. Therefore, TSHR antagonists/inverse agonists could be used as probes of extrathyroidal TSHR function. Finally, TSHR inverse agonists, which are a subclass of antagonists that inhibit agonist-independent (or basal or constitutive) TSHR signaling, could be used to inhibit TSH-independent signaling in patients with recurrent or metastatic thyroid cancer who are receiving thyroid hormone to suppress TSH.
In collaboration between scientist from the NCGC and the NIDDK, a miniaturized HTRF high-throughput screen was developed. It's a cell based assay, where an anti cAMP antibody contains a fluorescent cryptate tag (excitation 337 nm; emission 620 nm) and the acceptor is cAMP-d2 (excitation 620 nm; emission 665 nm). When antibody and cAMP-d2 interact and are excited by a 337 nm light, a FRET occurs resulting in emission at 665 nm. The assay is competition between cAMP-d2 and cAMP (from the cell lysate). The homogeneous protocol allows for one step dispense after stimulation that is automation friendly. This is a hit validation assay in a counterscreen using parental HEK 293 cells lines.
NIH Chemical Genomics Center [NCGC]
NIH Molecular Libraries Probe Centers Network [MLPCN]
Assay Provider: Marvin Gershengorn, NIDDK
An anti cAMP antibody contains a fluorescent cryptate tag (excitation 337 nm; emission 620 nm) and the acceptor is cAMP-d2 (excitation 620 nm; emission 665 nm). When antibody and cAMP-d2 interact and are excited by a 337 nm light, a FRET occurs resulting in emission at 665 nm. The assay is competition between cAMP-d2 and cAMP (from the cell lysate). The homogeneous protocol allows for one step dispense after stimulation that is automation friendly. This assay uses parental HEK-EM 293 cells
`CC1=C(OC(=O)c2ccccc2)C(C)(C)C(c2ccccc2)OC1=O` (stereo not given): the Potency entry is “inactive”.
In the case of `COc1ccc(C(=O)Nc2ccc(Cl)c(S(=O)(=O)Nc3ccccc3OC)c2)cc1`, the Potency entry was “inactive”.
`O=C(NCC1CCCN(C(=O)c2cccc(C(F)(F)F)c2)C1)c1ccc(F)cc1` (stereo not given): the Potency entry is “inactive”.
For the compound `COc1ccc(C(=O)N2CCN(c3ccc([N+](=O)[O-])c(NCCc4ccc(OC)c(OC)c4)c3)CC2)cc1`, the Potency result is “inactive”.
For `CCc1nnc(NC(=O)c2ccc(Cl)c(S(=O)(=O)N3CCc4ccccc43)c2)s1`, the Potency result is “inactive”.
Turning to `COc1ccc(NC(=O)c2ccc(-c3ccccc3)cc2)cc1NS(=O)(=O)c1ccc(F)cc1`, the Potency entry was “inactive”.
Regarding `CCCOc1ccc(-c2cc(C(=O)NCC3CCCO3)c3ccccc3n2)cc1` (stereo not given), the Potency result was “inactive”.
The result for `Cc1cc(C)c(-c2csc(NC(=O)/C=C/c3cccs3)n2)c(C)c1` reads “inactive”; that for `CCN(Cc1ccccc1)c1ccc(/C=N/NC(=O)c2cccc(S(=O)(=O)N3CCOCC3)c2)cc1`, “inactive”.
As to `O=C(c1ccco1)N1CCN(c2ncnc3c2nnn3Cc2ccccc2Cl)CC1`, the Potency result is “inactive”.
The result for `Cc1ccc(OC(F)F)c(NC(=O)Nc2cccc(C(F)(F)F)c2)c1` reads “inactive”; that for `COc1ccc(/C=C2/SC(=S)NC2=O)cc1OCc1ccccc1`, “inactive”; that for `Cc1ccc(-c2csc(NC(=O)c3ccc4c(=O)n5c(nc4c3)CCCCC5)n2)cc1`, “inactive”.
`CCCC(=O)N(C1CC(C)C(C#N)(C#N)C1(C#N)C#N)N(C)C` (stereo not given): the Potency result is “inactive”.
Turning to `Cc1occc1-c1nnc(SCC(=O)Nc2nc(C(C)(C)C)cs2)o1`, the Potency entry is “inactive”.
Regarding `O=C(Nc1ccn(Cc2ccccc2F)n1)c1ccc(COc2ccccc2Cl)cc1`, the Potency result was “inactive”.
On to `COC(=O)c1ccc(/C(O)=C(\C#N)c2nc3ccccc3s2)cc1`, for which the Potency entry was “inactive”.
For `Cc1cccc(N(C(=O)c2nsc(Cl)c2Cl)C(C(=O)NC2CCCC2)c2ccc(O)cc2)c1C` (stereo not given), the Potency entry is “inactive”.
`Cc1ccc(CSc2nnc(SCC(=O)N/N=C/c3c(C)nn(-c4ccccc4)c3C)s2)cc1`: the Potency result is “inactive”.
`Cc1cc(NC(=O)c2cccc(S(=O)(=O)N3CCOCC3)c2)c2ccccc2n1`: the Potency result was “inactive”.
For `CSc1cccc(NC(=O)C2CCCN(S(=O)(=O)c3ccc(F)cc3)C2)c1` (stereo not given) the value was “inactive”; for `O=C(NCCc1ccccc1)C(=O)NCC1OCCCN1S(=O)(=O)c1cc(F)ccc1F` (stereo not given), “inactive”.
`Cc1ccc(Oc2cc(NC(=O)CCCn3nc([N+](=O)[O-])cc3C)cc([N+](=O)[O-])c2)cc1`: the Potency result was “inactive”.
For `O=C(Nc1nnc(C(F)(F)F)s1)c1ccc(Br)s1`, the Potency entry is “inactive”.
For `COc1ccccc1NS(=O)(=O)c1cc(NC(=O)c2ccc3c(c2)OCCO3)ccc1C` the value was “inactive”; for `O=C(Nc1nc(-c2cccs2)c(-c2cccs2)s1)C1CCCC1`, “inactive”.
In the case of `CCOC(=O)c1cc(C(=O)Nc2sc3c(c2C#N)CCCC3)nn1C`, the Potency entry is “inactive”.
In the case of `COc1ccc(N2CCN(C(=O)c3ccccc3N(C)S(=O)(=O)c3ccccc3)CC2)cc1`, the Potency result is “inactive”.
For `Nc1ncc(Br)cc1S(=O)(=O)Nc1cc(C(F)(F)F)cc(C(F)(F)F)c1` the value was “inactive”; for `Cc1cc2c(NCc3ccccc3)ncnc2s1`, “inactive”; for `Cc1cccc(OCCCCc2c(C)n[nH]c2C)c1C`, “inactive”.
Take `N#CC(C#N)=C1C=CC=CN1/C(=C\c1ccco1)C(=O)c1ccccc1`: the Potency result was “inactive”.
For `CC(C)(C)c1ccc(C(=O)CC(Sc2ccc(Cl)cc2)C(=O)O)cc1` (stereo not given) the value was “inactive”.
For `CCN(CC)S(=O)(=O)c1cccc(NC(=O)CNc2cccc(S(=O)(=O)N3CCOCC3)c2)c1` the value was “inactive”; for `Cc1ccc(C(=O)COC(=O)CCN2C(=O)C3C4CCC(C4)C3C2=O)cc1[N+](=O)[O-]` (stereo not given), “inactive”.
For `COc1cccc(-c2nc(CS(=O)(=O)CC(=O)NC3CCCCCC3)c(C)o2)c1` the value was “inactive”; for `O=c1[nH]c(-c2ccccc2F)nc2c1sc(=S)n2Cc1ccccc1`, “inactive”.
Regarding `Cc1cc(NC(=O)c2cc(-c3ccco3)on2)nn1Cc1ccc(Cl)cc1`, the Potency result is “inactive”.
Consider `CCCOc1ccc(CSc2nc3ccccc3[nH]2)cc1`, for which the Potency entry was “inactive”.
For `COCCn1nnnc1C(c1cccs1)N1CCN(c2cc(C)ccc2C)CC1` (stereo not given), the Potency result was “inactive”.
For `COc1ccc(-c2nc(NC(=O)c3cc(C(C)(C)C)nn3C)sc2C)cc1`, the Potency result was “inactive”.
Turning to `COc1ccc(C)cc1-n1nnnc1SCc1cc(=O)n2cc(C)ccc2n1`, the Potency result is “inactive”.
Turning to `Cc1cc(C)c(S(=O)(=O)c2c(C)cccc2C)c(Cl)n1`, the Potency entry was “inactive”.
With `Cc1nc2ccc(Nc3nc4cc(S(=O)(=O)N5CCOCC5)ccc4o3)cc2s1`, the Potency entry was “inactive”.
For `COC(=O)c1sc(-c2ccc(Cl)cc2)cc1NC(=O)/C=C/C(=O)O` the value was “inactive”.
The result for `Cc1ccccc1-c1cc(C(=O)Nc2sc(C(=O)OC(C)C)c(C)c2C#N)c2ccccc2n1` reads “inactive”.
In the case of `COc1ccc(S(=O)(=O)N2CCN(c3cccc(C)c3C)CC2)cc1`, the Potency result is “inactive”.
Take `CCOc1cc(/C=C/c2ccc3cccc([N+](=O)[O-])c3n2)ccc1OCC(=O)N(C)C`: the Potency result was “inactive”.
For the compound `COc1ccc(CN(C)C(=O)COC(=O)c2cnc(Cl)c(Cl)c2)cc1`, the Potency result was “inactive”.
Consider `O=S(=O)(/N=C(/Nc1cccc2ccccc12)c1ccccc1)c1cccs1`, for which the Potency entry is “inactive”.
